Screens as filed in PubChem BioAssay.
KLF5 inhibitor – suppresses KLF5 promoter-driven expression; DLD-1 KLF5 promoter-luciferase reporter, luminescence; inhibition, % at 5 µM; 0.23% of 290,000 active;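 active = inhibition above a per-plate limit of that plate's mean compound inhibition plus 3 SD, cut at about 60% in these data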;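 also: 0% = DMSO wells and 100% = LY294002 at 200 µM; higher means less KLF5 promoter-driven luciferase light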
BaF3 tox – counter-screen for JAK2V617F inhibitors: parental Ba/F3 viability inhibitors | CellTiter-Glo ATP luminescence | inhibition, % at 5.6 µM | 1.1% of 220,000 active | AID 1486;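 active = inhibition above a per-campaign cutoff, the mean inhibition of all tested compounds plus 3 SD, cut at about 27% in these data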;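 also: 0% = DMSO wells and 100% = JAK Inhibitor I control wells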
Ba/F3 V617F tox – loss of viability in JAK2V617F-driven Ba/F3 cells. Ba/F3 EpoR-JAK2V617F viability, ATP luminescence. inhibition, % at 5.6 µM. 1.1% of 220,000 active;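 active = inhibition above the campaign mean plus 3 SD over all tested compounds, cut at about 24% in these data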;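 also: cytokine-independent growth of Ba/F3 cells driven by EpoR plus mutant JAK2; 0% = DMSO-treated cells and 100% = JAK inhibitor I control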
FID counter – counter-screen for HCV NS3 helicase inhibitors: DNA intercalator displacement; inhibition, % at 7.9 µM; 0.17% of 290,000 active; DNA fluorescent intercalator displacement, fluorescence; in the data active = inhibition above about 37%;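 also: 0% = vehicle and 100% = reference compound; higher means more ethidium bromide displaced from hairpin DNA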
IEC-6 cytotox – IEC-6 cytotoxicity, counter-screen for KLF5 inhibitors; inhibition, % at 5 µM; luminescence viability; 0.78% of 290,000 active; AID 1825;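 also: 0% = plate median of test compound wells and 100% = cytotoxic reference compound wells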
GPR7 antagonist – antagonists of human GPR7 (neuropeptides B/W receptor 1); P48145; AID 1861; inhibition, % at 4.4 µM; GPR7-expressing cells, fluorescence antagonist assay; 1.1% of 290,000 active; in the data active = inhibition above about 16%, passing the limit was not always enough;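 also: cells stimulated with the agonist NPW; 0% = agonist with vehicle and 100% = vehicle without agonist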
Target sequence (P48145 whole entry, looked up): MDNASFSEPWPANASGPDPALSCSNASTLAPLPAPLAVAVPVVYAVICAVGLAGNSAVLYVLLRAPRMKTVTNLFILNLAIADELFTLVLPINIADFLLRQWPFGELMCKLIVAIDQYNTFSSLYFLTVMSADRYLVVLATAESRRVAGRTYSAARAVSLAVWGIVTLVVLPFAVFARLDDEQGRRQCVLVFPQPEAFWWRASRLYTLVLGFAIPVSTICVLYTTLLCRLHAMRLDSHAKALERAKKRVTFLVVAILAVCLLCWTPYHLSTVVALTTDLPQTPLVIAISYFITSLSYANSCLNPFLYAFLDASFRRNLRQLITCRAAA
GPR7 antag conf – confirmation of human GPR7 antagonists; shares compounds with GPR7 antagonist; GPR7-expressing cells, calcium fluorescence antagonist mode; inhibition, % at 4.4 µM; 52% of 2,400 active; in the data active = inhibition above about 24%;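 also: stimulated with the GPR7 agonist NPW; 0% = agonist plus vehicle and 100% = vehicle alone without agonist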
MCHR1 antagonist – MCHR1 (human) antagonism in GPR7 counter-screen; shares compounds with GPR7 antagonist; MCHR1-expressing cells, fluorescence antagonist assay; inhibition, % at 4.4 µM; 62% of 2,400 active;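 also: 0% = vehicle with agonist and 100% = vehicle without agonist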
An asterisk follows results filed as active; x = no result shown. Compounds with a hit are over-represented: about 2.6% of the library has one in this group of screens. Rule as the data show it, unless noted: active = inhibition above about 22%; inactive = the rest.

SMILES | KLF5 inhibitor | BaF3 tox | Ba/F3 V617F tox | FID counter | IEC-6 cytotox | GPR7 antagonist | GPR7 antag conf | MCHR1 antagonist
CCC(C)(C(=O)NC1CCCC1)N(Cc1ccco1)C(=O)Cc1cccs1 (configuration not stated) | -6.6 | 1.2 | -1.5 | -20.9 | -2.8 | 37.7* | 33.0* | 23.2*
NC(=O)CSCc1nc2ccccc2s1 | 0.6 | 4.0 | -0.8 | -2.4 | -0.8 | -9.8 | x | x
O=C(Nc1ccc(-n2nncc2-c2ccco2)cc1)c1cccc(F)c1 | 2.8 | 5.0 | 2.2 | -4.8 | 5.3 | 39.2* | 62.2* | 48.8*
CC[n+]1ccccc1/C=C1\Sc2ccc(C)cc2N1C | -2.5 | x | x | -1.1 | 16.0 | 18.3 | x | x
Cc1ccc(S(=O)(=O)NCc2ccc(/C=C(/C#N)C(=O)NCc3ccccc3)o2)cc1 | 19.1 | 3.1 | -4.4 | -16.9 | 3.6 | 24.2* | 50.5* | 58.3*
Cc1cccc(N/C(N)=N/c2nc(C)cc(C)n2)c1 | -14.5 | -0.5 | -1.1 | 3.7 | 10.9 | 28.5* | 38.9* | 54.4*
Nc1cccc2c1C(=O)N(C(=O)/C=C/c1ccc(F)cc1)C2=O | 1.3 | 3.0 | 0.9 | 2.6 | 6.5 | -16.5 | x | x
CCN(CC)CCNC(=O)c1ccc(NC(=O)c2cn(-c3ccc(F)cc3)nc2-c2cccc(OC)c2)cc1 | 8.2 | x | x | 33.0 | -5.0 | 15.2 | x | x
COc1ccc(C(=O)NCCc2c[nH]c3ccccc23)cc1OC | -54.0 | x | x | -2.3 | -4.5 | 10.4 | x | x
COc1cc(C(=S)N2CCOCC2)ccc1OC(=O)c1ccc(Br)cc1 | -30.2 | x | x | -32.0 | -6.8 | 41.5* | 65.8* | 81.0*
O=C(CN1CCN(C(=O)c2ccco2)CC1)Nc1cc(C(F)(F)F)ccc1Cl | 0.3 | 3.5 | 0.4 | -18.4 | 5.4 | 0.2 | x | x
Cc1cc(OCCCC(=O)Nc2cccc(-n3cnnn3)c2)ccc1Cl | -6.4 | x | x | -20.4 | -0.9 | 29.1* | 47.5* | 81.7*
O=S(=O)(NC1CC1)c1ccc(S(=O)(=O)N2CCc3ccccc32)cc1 | -3.7 | 4.1 | -2.7 | -13.2 | 6.4 | 21.8* | 22.4 | 28.9*
Clc1nc2ccccc2cc1/C=N/Nc1nc2ccccc2[nH]1 | -40.8 | 10.8 | 5.3 | -7.1 | 12.8 | -1.0 | x | x
C=CCNC(=S)NN=C1CCC(c2ccccc2)CC1 (configuration not stated) | 9.9 | x | x | -11.7 | -4.7 | 5.1 | x | x
Cc1[nH]nc2c1C(c1cccs1)C(C#N)=C(N)O2 (configuration not stated) | -18.9 | -1.9 | -1.5 | -0.1 | -8.3 | 39.8* | 5.3 | 6.2
N=c1n(Cc2ccccc2)c2ccccc2n1CC(O)COc1ccc(Cl)cc1Cl (configuration not stated) | -11.5 | 10.5 | 3.2 | 28.7 | -2.1 | 28.0* | 76.7* | 97.8*
CN1CCN(Cc2nc3ccccc3c(=O)n2Cc2nc(-c3cccc([N+](=O)[O-])c3)cs2)CC1 | -20.6 | -2.8 | 12.6 | 16.6 | 13.2 | -3.0 | x | x
O=C(c1cc(-c2ccccc2O)on1)N1CCOCC1 | -122.5 | x | x | -5.1 | -1.9 | -7.4 | x | x
CCOc1ccc(N2CC(C(=O)Nc3ccncc3)CC2=O)cc1 (configuration not stated) | -16.8 | x | x | -7.5 | 6.2 | 24.5* | -7.8 | 0.6
O=C(c1cnccn1)N(Cc1ccco1)C1(C(=O)NC2CCCCC2)CCCCC1 | -23.9 | 3.3 | -2.5 | -21.2 | 2.0 | 31.5* | 21.8 | 14.6
COc1ccc(C(=O)Nc2nnc(S(=O)(=O)N(C)Cc3ccccc3)s2)cc1 | -0.4 | x | x | 2.3 | -4.0 | 40.6* | 21.9 | 30.7*
COc1ccccc1-c1nnc(C2CCN(S(=O)(=O)c3ccc([N+](=O)[O-])cc3)CC2)o1 | -30.1 | x | x | -59.9 | -2.3 | 21.2* | 48.2* | 31.7*
COc1ccc(OC(=O)c2cc3cc(Cl)ccc3oc2=O)cc1 | -31.9 | x | x | -8.1 | -5.9 | 45.9* | -8.8 | -2.2
O=C(Cc1ccc(-n2cccc2)cc1)N1CCN(c2ccccc2F)CC1 | -42.1 | 0.4 | -0.6 | -13.6 | -0.1 | 27.3* | 5.2 | 8.4
SMILES | KLF5 inhibitor | BaF3 tox | Ba/F3 V617F tox | FID counter | IEC-6 cytotox | GPR7 antagonist | GPR7 antag conf | MCHR1 antagonist
Clc1ccc(-n2c(SC/C=C/c3ccccc3)nnc2-c2cccnc2)cc1 | -28.7 | 0.8 | -0.3 | -29.5 | 4.6 | 31.5* | 26.9* | 21.0
Cc1nc(N2CCC(C)CC2)c2oc3ccccc3c2n1 | 0.5 | 6.6 | 0.8 | -9.8 | 1.3 | -3.3 | x | x
Cc1ccc(N/C(N)=N/c2nc(C)cc(C)n2)cc1 | 13.1 | 3.5 | -1.5 | -3.1 | 6.2 | 75.1* | 64.4* | 73.4*
COc1ccc(C2OC(=O)CC2C(=O)NC2CCCC(C)C2C)cc1OC (configuration not stated) | 1.9 | 2.5 | -2.7 | -10.2 | 1.7 | 1.2 | x | x
Cc1ccccc1NC(=O)Cn1nnc(S(=O)(=O)c2ccc(C(C)(C)C)cc2)c1N | 2.0 | 3.5 | -3.5 | -5.3 | 5.3 | 27.6* | 33.9* | 9.8
COc1ccc(S(=O)(=O)N(C)c2ccc(C(=O)NC3CC3)cc2)cc1 | 6.8 | x | x | -18.6 | -1.6 | -2.4 | x | x
CCCC(=O)Nc1nnc(-c2ccc3c(c2)OCCO3)o1 | -48.6 | 10.4 | 3.6 | 0.8 | 1.0 | -15.0 | x | x
CC(=O)n1cc(/C=N/NC(=O)c2cccc(O)c2)c2ccccc21 | -88.7 | x | x | -6.8 | -1.8 | 4.1 | x | x
O=C(CNS(=O)(=O)c1ccc(Br)s1)NCCc1ccc(Cl)cc1 | -6.7 | x | x | -14.8 | -0.5 | 25.3* | 2.6 | 33.9*
Cc1cccc(OCC(O)Cn2c(=N)n(CCN3CCCCC3)c3ccccc32)c1 (configuration not stated) | -18.2 | 54.7* | 25.2* | 39.1* | 5.8 | 37.8* | 44.5* | 40.1*
O=C(O)c1cc([N+](=O)[O-])c(NCc2cccnc2)c([N+](=O)[O-])c1 | -15.7 | -1.3 | -6.3 | 3.6 | -6.0 | 2.5 | x | x
Cc1cc(C)n(C(C)CC(=O)Nc2ccc(-c3ccno3)cc2)n1 (configuration not stated) | -0.1 | x | x | -21.1 | 3.2 | 15.2 | x | x
O=C(c1cc(-c2ccc(F)cc2)on1)N1CCCCCC1 | -123.3 | x | x | -29.5 | 9.1 | 35.7* | 5.2 | 26.2*
Cc1ccc(NC(=O)C2CCN(C(=O)N3CCOc4ccccc43)CC2)cc1 | -22.3 | x | x | -38.3 | 1.9 | -3.4 | x | x
CCc1cc(S(=O)(=O)N2CCN(C(=O)c3ccco3)CC2)ccc1OC | -1.4 | x | x | -26.3 | 11.0 | -1.0 | x | x
